From PubChem BioAssay (Tox21)
Several values for one entry are separate records, joined by “and”; a condition that tells them apart may be missing. Equal entries are not always repeated. Inconclusive results are not listed. Where a call stands in place of a potency, no number is given. The source holds several records for some structures; these can differ, active in one and inactive in another. Activity calls are given as the source filed them. Unless noted, calls come from the whole dose curve; as a rule, active = well fitted curve in the direction sought with a large enough effect in the repeat runs; inconclusive = weak or mixed curves; inactive = no such curve, though single readings can be large; an effect the other way counts as inactive or inconclusive.

Assays:
[1] = qHTS assay to identify small molecule antagonists of the estrogen related receptor (ERR) signaling pathway from Tox21 library - cell viability counter screen (AID 1224834); note: nearly all actives have a fitted effect of over 30% in size; note: potency is the fitted concentration of half-maximal effect
Procedure, shortened: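 Viability readout (CellTiter-Fluor fluorescence, 30 min at 37 C) multiplexed with the ERR assay; cells treated 17.5 h at 37 C with compounds delivered in DMSO.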

[2] = molecular target: Luciferin 4-monooxygenase (Photinus pyralis) (UniProt P08659); test: qHTS assay to identify small molecule inhibitors of firefly luciferase (AID 1224835); note: nearly all actives have a fitted effect of over 25% in size; note: potency is the fitted concentration of half-maximal effect
Procedure, shortened: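 Biochemical qHTS: compounds run as interplate titrations against purified firefly enzyme, with D-luciferin and ATP each at its KM concentration. Light output recorded by CCD imaging.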

[3] = qHTS assay to identify small molecule antagonists of the constitutive androstane receptor (CAR) signaling pathway - cell viability counter screen (AID 1224837); note: nearly all actives have a fitted effect of over 45% in size; note: potency is the fitted concentration of half-maximal effect
Procedure, shortened: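 Fluorescence from CellTiter-Fluor served as the viability signal. Human hepatoma HepG2 cells stably bearing hCAR and CYP2B6-2.2kb received compound plus CITCO (50 nM final) for 23 hr.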

[4] = qHTS assay to identify small molecule antagonists of the estrogen related receptor signaling pathway with the pleiotropic PPARgamma coactivator (PGC) from Tox21 10K library - cell viability counter screen (AID 1224840; active = well fitted cell-killing curve with a large enough effect in the repeat runs, not every such curve was filed as active; note: nearly all actives have a fitted effect of over 40% in size; note: potency is the fitted concentration of half-maximal effect)
Procedure, shortened: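 Compounds in DMSO, alongside positive and negative controls, were pinned onto PGC/ERR cells (2,000 per well). Exposure lasted 17.5 hours at 37 C, followed by a 30-minute CellTiter-Fluor incubation and fluorescence reading.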

[5] = qHTS assay to identify small molecule antagonists of the estrogen related receptor signaling pathway with the pleiotropic PPARgamma coactivator (PGC) from Tox21 10K library (AID 1224841; call rule not given here; note: actives are mostly falling curves and most rising ones were filed inactive; nearly all actives have a fitted effect of over 50% in size; note: potency is the fitted concentration of half-maximal effect)
Procedure, shortened: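 Compound exposure ran 18 hours at 37 C in PGC/ERR cells (2,000/well) that had first rested 6 hours in a 37 C/5% CO2 incubator. Luciferase activity was then detected with One-Glo after a 30-minute room-temperature step.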

[6] = qHTS assay to identify small molecule agonists of the estrogen related receptor signaling pathway with the pleiotropic PPARgamma coactivator (PGC) from Tox21 10K library (AID 1224842); note: nearly all actives have a fitted effect of over 15% in size
Procedure, shortened: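 PGC/ERR reporter cell line, 2,000 cells per well, incubated 6 h at 37 C before 23 nL compound in DMSO was added. After 18 h at 37 C, One-Glo luminescence read following 30 min at room temperature.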

[7] = molecular target: Thyrotropin receptor (Homo sapiens) (UniProt P16473); test: qHTS assay to identify small molecule agonists of the thyroid stimulating hormone receptor (TSHR) signaling pathway (AID 1224843; calls by dose curve; note: nearly all actives have a fitted effect of over 45% in size; note: potency is the fitted concentration of half-maximal effect)
Procedure, shortened: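 TSHR-HEK293 cells in agonist mode, 30 min room-temperature step, then cAMP measured by competitive HTRF (cAMP-d2 with anti-cAMP cryptate) after 1 h at room temperature. Tested at 15 concentrations in triplicate.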

[8] = qHTS assay to identify small molecule agonists of the hypoxia (HIF-1) signaling pathway - cell viability counter screen (AID 1224844; calls by dose curve; note: nearly all actives have a fitted effect of over 50% in size; note: potency is the fitted concentration of half-maximal effect)
Procedure, shortened: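 Luminescent ATP content (CellTiter-Glo, 30 min, room temperature) served as the viability measure in HRE-bla ME-180 cells exposed to compounds for 17 hrs in low-serum medium (0.5% dialyzed FBS).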

[9] = qHTS assay to identify small molecule agonists of H2AX (AID 1224845; active = well fitted activation curve with a large enough effect in the signal ratio in the repeat runs, not every such curve was filed as active; the % refers to the signal ratio)
Procedure, shortened: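 Wild-type CHO-K1 cells, plated overnight, exposed 3hr at 37C to 15 concentrations (0.76% DMSO final). Lysed, then HTRF anti-pH2AX (S139) cryptate and anti-H2AX-d2 antibodies, 24 hr room temperature; 665/620 nm emission read.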

[10] = qHTS assay to identify small molecule agonists of the hypoxia (HIF-1) signaling pathway (AID 1224846; active = well fitted activation curve with a large enough effect in the signal ratio in the repeat runs, not every such curve was filed as active; the % refers to the signal ratio)
Procedure, shortened: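 Measured by blue/green FRET after loading CCF4-AM: beta-lactamase expressed from a hypoxia response element in ME-180 cells. Test agents were delivered in DMSO and left 17 hrs; cells had been plated 5 hrs earlier in low-serum (0.5% dialyzed FBS) medium.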

[11] = qHTS assay to identify small molecule agonists of H2AX - cell viability counter screen (AID 1224847; calls by dose curve; note: nearly all actives have a fitted effect of over 30% in size; note: potency is the fitted concentration of half-maximal effect)
Procedure, shortened: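 Read-out: CellTiter-Glo luminescence, 30 min RT. Cells: wild-type CHO-K1, 1000/well, 10% FBS, plated overnight at 37C. Treatment: 15 concentrations, 3 hr, 37C, 0.76% DMSO.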

[12] = qHTS assay to identify small molecule antagonists of the estrogen related receptor (ERR) signaling pathway from Tox21 library (AID 1224848); note: nearly all actives have a fitted effect of over 50% in size; note: potency is the fitted concentration of half-maximal effect
Procedure, shortened: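 ERR reporter cell line (from NTP) seeded 2,000 cells/well, rested 6 h at 37 C/5% CO2, then pin-dosed with compounds in DMSO. After 18 h at 37 C, ONE-Glo added; luminescence read after 30 min at room temperature.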

[13] = qHTS assay to identify small molecule agonists of the estrogen related receptor (ERR) signaling pathway from Tox21 library (AID 1224849; calls by dose curve; note: nearly all actives have a fitted effect of over 15% in size); conditions: ERR reporter cell line, ONE-Glo luciferase, 18 h
Procedure, shortened: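 We plated ERR reporter cells, waited 6 h, added compounds in DMSO by pin tool and incubated them 18 h at 37 C. ONE-Glo was then added and luminescence read after 30 min.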

[14] = qHTS RealTime-Glo MT Cell Viability Assay in HepG2 cells - 24 hour (AID 1224867); note: nearly all actives have a fitted effect of over 50% in size; note: potency is the fitted concentration of half-maximal effect
Procedure, shortened: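 Real-time, nonlytic viability: 600 HepG2 cells/well mixed with NanoLuc enzyme plus prosubstrate; 5 h settle, compound (DMSO) added by pintool; luminescence monitored over 40 h at 37 C.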

[15] = qHTS RealTime-Glo MT Cell Viability Assay in HEK293 cells - 32 hour (AID 1224868); note: nearly all actives have a fitted effect of over 50% in size; note: potency is the fitted concentration of half-maximal effect
Procedure, shortened: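 Cells + reagent dispensed (600 cells/well, HEK293) → 5 h at 37 C/5% CO2 → 23 nL compound in DMSO pinned → 40 h at 37 C → luminescence read at 0, 8, 16, 24, 32, 40 h.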

[16] = A CellTox Green Cytotoxicity Assay to monitor cytotoxicity in HEK293 cells - 0 hour (AID 1224869); note: nearly all actives have a fitted effect of over 50% in size
Procedure, shortened: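 Each value comes from one timepoint of a single continuous run in which HEK293 cells with CellTox Green were exposed to compound for up to 40 h at 37 C, dye fluorescence rising with cell death.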

[17] = molecular target: Nuclear receptor subfamily 1 group I member 3 (Homo sapiens) (UniProt Q14994); test: qHTS assay to identify small molecule antagonists of the constitutive androstane receptor (CAR) signaling pathway (AID 1224838);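 note: HepG2 cells stably expressing hCAR with CYP2B6 luciferase reporter stimulated by CITCO; nearly all actives have a fitted effect of over 40% in size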; note: potency is the fitted concentration of half-maximal effect
Procedure, shortened: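 Quantitative HTS in double-stable HepG2-CYP2B6-hCAR cells. After 4 h plating, cells get compound (15 concentrations) and CITCO at 50 nM final, incubate 24 h at 37 C, then ONE-Glo luminescence is read.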

[18] = molecular target: Nuclear receptor subfamily 1 group I member 3 (Homo sapiens) (UniProt Q14994); test: qHTS assay to identify small molecule agonists of the constitutive androstane receptor (CAR) signaling pathway (AID 1224839); note: nearly all actives have a fitted effect of over 15% in size; note: potency is the fitted concentration of half-maximal effect;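 for activation: HepG2 cells stably carrying human CAR and a CYP2B6 luciferase reporter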
Procedure, shortened: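 In this screen, CAR-driven CYP2B6 promoter activity is measured by luminescence in HepG2-CYP2B6-hCAR cells after 24 h with test compounds and 0.75 uM PK11195 (final concentration).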

[19] = qHTS assay to identify small molecule agonists of the constitutive androstane receptor (CAR) signaling pathway - cell viability counter screen (AID 1224836); note: nearly all actives have a fitted effect of over 45% in size
Procedure, shortened: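 Compound titrations (15 concentrations) went onto HepG2-CYP2B6-hCAR cells 4 h after seeding, alongside PK11195 at a final 0.75 uM; a 23 h, 37 C/5% CO2 incubation preceded CellTiter-Fluor viability measurement.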

Chain of Thyrotropin receptor (Homo sapiens) (P16473 whole entry, looked up): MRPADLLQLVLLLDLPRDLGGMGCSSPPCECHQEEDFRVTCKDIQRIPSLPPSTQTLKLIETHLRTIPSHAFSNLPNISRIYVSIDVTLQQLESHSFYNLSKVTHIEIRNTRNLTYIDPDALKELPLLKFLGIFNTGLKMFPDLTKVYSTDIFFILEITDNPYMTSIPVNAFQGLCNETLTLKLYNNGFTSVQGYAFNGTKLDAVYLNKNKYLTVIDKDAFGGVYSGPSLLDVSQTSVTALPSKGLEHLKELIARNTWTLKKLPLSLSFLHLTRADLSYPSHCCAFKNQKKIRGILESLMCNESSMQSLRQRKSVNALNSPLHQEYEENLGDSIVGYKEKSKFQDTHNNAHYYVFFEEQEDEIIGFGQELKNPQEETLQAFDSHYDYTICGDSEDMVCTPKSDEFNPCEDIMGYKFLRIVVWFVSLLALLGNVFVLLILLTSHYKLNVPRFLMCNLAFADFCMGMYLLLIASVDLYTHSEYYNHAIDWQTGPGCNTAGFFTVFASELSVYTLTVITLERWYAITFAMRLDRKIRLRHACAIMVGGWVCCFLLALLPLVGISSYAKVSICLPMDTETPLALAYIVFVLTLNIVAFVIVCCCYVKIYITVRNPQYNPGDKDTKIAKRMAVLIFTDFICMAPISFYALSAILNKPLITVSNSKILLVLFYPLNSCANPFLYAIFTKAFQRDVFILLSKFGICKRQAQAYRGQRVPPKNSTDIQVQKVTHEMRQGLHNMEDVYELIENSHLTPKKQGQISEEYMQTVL
Chain of Nuclear receptor subfamily 1 group I member 3 (Homo sapiens) (Q14994 whole entry, looked up): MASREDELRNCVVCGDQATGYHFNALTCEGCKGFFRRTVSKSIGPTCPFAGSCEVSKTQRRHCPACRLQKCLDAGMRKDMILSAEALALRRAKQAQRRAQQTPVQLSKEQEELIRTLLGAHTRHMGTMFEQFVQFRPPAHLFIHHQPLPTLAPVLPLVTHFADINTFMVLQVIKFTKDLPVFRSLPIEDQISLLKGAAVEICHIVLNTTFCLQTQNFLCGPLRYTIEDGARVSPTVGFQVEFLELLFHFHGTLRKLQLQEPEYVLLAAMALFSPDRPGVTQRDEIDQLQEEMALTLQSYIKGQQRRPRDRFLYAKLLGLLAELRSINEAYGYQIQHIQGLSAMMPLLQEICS
Chain of Luciferin 4-monooxygenase (Photinus pyralis) (P08659 whole entry, looked up): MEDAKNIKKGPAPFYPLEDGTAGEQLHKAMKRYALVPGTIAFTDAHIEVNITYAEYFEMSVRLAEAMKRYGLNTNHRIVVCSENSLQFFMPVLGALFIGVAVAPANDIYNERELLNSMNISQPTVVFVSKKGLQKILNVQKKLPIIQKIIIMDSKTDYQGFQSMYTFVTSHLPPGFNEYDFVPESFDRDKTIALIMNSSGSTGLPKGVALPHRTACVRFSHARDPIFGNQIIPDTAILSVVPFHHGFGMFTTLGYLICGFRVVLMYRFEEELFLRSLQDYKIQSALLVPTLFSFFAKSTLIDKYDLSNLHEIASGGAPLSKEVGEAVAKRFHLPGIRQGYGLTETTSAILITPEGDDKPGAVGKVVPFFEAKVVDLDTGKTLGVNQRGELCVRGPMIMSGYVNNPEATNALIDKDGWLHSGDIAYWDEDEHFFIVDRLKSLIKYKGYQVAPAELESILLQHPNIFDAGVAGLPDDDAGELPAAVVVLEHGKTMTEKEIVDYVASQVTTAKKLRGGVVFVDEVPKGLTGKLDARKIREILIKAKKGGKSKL

Row | Structure (SMILES) | Potency [1] | Potency [2] | Potency [3] | Potency [4] | Potency [5] | Potency [6] | Potency [7] | Potency [8] | outcome [9] | Potency [10] | Potency [11] | Potency [12] | activity change, positive = activation ([13]; at 92.4 µM (top of the series)) | Potency [14] | Potency [15] | Potency [16] | Potency [17] | Potency [18] | Potency [19] | activity change, positive = activation ([13]; at 42.5 µM (top of the series))
1 | C/C=C/C(=O)O | inactive | inactive | inactive | inactive | inactive | inactive | inactive | inactive | inactive | inactive | inactive | inactive | 7.56% (inactive) and 0.71% (inactive) | inactive | inactive | inactive | – | – | – | –
2 | Oc1ccc(O)cc1 | inactive | inactive | inactive | – | – | – | – | inactive | – | – | – | – | – | inactive | – | inactive | inactive | 30.5 µM (active) and 34.4 µM (active) | – | –
3 | COc1c(Cl)c(Cl)c(Cl)c(Cl)c1Cl | inactive | inactive | inactive | inactive | inactive | inactive | inactive | inactive | inactive | inactive | – | inactive | 0.259% (inactive) and 0.227% (inactive) | inactive | inactive | inactive | inactive | – | – | –
4 | CCCCOCCOCCO | inactive | inactive | inactive | inactive | – | – | inactive | inactive | inactive | inactive | – | – | – | inactive | inactive | inactive | – | – | – | –
5 | CC(C)CC(C)(O)C#CC(C)(O)CC(C)C (configuration not stated) | inactive | – | inactive | – | inactive | inactive | inactive | inactive | inactive | inactive | – | inactive | -11.8% (inactive) and -19.1% (inactive) | inactive | inactive | inactive | inactive | inactive | inactive | –
6 | c1ccc(Nc2ccccc2)cc1 | 48.5 µM (active) and inactive | – | inactive | – | inactive | inactive | inactive | inactive | inactive | inactive | – | 27.3 µM (active) and inactive | -73.5% (inactive) and -5.69% (inactive) | inactive | 19.5 µM (active) and inactive | inactive | inactive | inactive | – | –
7 | CC1=CCC(C(C)(C)O)CC1 (configuration not stated) | inactive | inactive | inactive | inactive | – | – | inactive | inactive | inactive | inactive | – | – | – | inactive | – | inactive | – | – | – | –
8 | CNCCCC12CCC(c3ccccc31)c1ccccc12 | 61.1 µM (active) and inactive | inactive | – | 48.6 µM (active) and inactive | – | – | 4.33 µM (active) and 26.6 µM (active) | inactive | – | – | 113 µM (active) | – | – | 49 µM (active) and 23.9 µM (active) | 49 µM (active) and 23.9 µM (active) | inactive | 21.7 µM (active) and inactive | – | – | –
9 | O=P(O)(O)O | inactive | – | inactive | inactive | – | – | inactive | inactive | inactive | inactive | – | – | – | inactive | – | inactive | – | – | – | –
10 | COc1ccccc1/C=C/C=O | – | inactive | inactive | inactive | – | – | 31.4 µM (active) and 54.5 µM (active) | inactive | inactive | inactive | inactive | – | – | inactive | – | inactive | – | – | inactive | –
11 | CC(=O)Oc1ccccc1C(=O)Nc1ncc([N+](=O)[O-])s1 | 14 µM (active) and 18.8 µM (active) | 1.29 µM (active) and 3.09 µM (active) | 24.8 µM (active) and 23.7 µM (active) | – | – | – | inactive | inactive | inactive | – | 9.16 µM (active) and 24.7 µM (active) | – | – | inactive | – | inactive | inactive | 556 nM (active) and 473 nM (active) | – | –
12 | CN1C(C(=O)Nc2ccccn2)=C(O)c2ccccc2S1(=O)=O | inactive | – | inactive | inactive | – | – | inactive | inactive | inactive | – | inactive | – | – | inactive | inactive | inactive | inactive | inactive | inactive | –
13 | Nc1ccc(Nc2ccccc2)cc1 | 54.5 µM (active) and 27.3 µM (active) | 79.7 µM (active) | inactive | – | – | – | – | inactive | – | inactive | 89.8 µM (active) and 50.5 µM (active) | – | – | inactive | 48.5 µM (active) | inactive | inactive | – | – | –
14 | CCCC(=O)O | inactive | inactive | inactive | – | inactive | inactive | inactive | inactive | inactive | inactive | inactive | inactive | 4.22% (inactive) and -0.802% (inactive) | inactive | – | inactive | inactive | inactive | – | –
15 | CCC(C)(O)CCCC(C)C (configuration not stated) | inactive | inactive | inactive | – | – | – | inactive | inactive | inactive | inactive | inactive | – | – | inactive | inactive | inactive | inactive | inactive | – | –
16 | CC(C)OC=O | inactive | inactive | inactive | – | inactive | inactive | inactive | 58.4 µM (active) and inactive | inactive | inactive | inactive | inactive | -9.53% (inactive) and -2.76% (inactive) | inactive | – | inactive | inactive | inactive | – | –
17 | O=C1c2cccc(O)c2C(=O)c2c(O)cccc21 | – | inactive | inactive | inactive | 39 µM (active) and inactive | inactive | inactive | inactive | inactive | inactive | inactive | – | -20.9% (inactive) | inactive | – | inactive | inactive | inactive | – | -19.1% (inactive)
